From PubChem BioAssay
Calls of active or inactive are those of the source.

Assays:
[1] = system: Plasmodium falciparum Sir2 (PF13_0152, Sir2A); experiment: pfSir2 binders on small-molecule microarrays, primary screen, biochemical, small-molecule microarray, 635 nm fluorescence (AID 1098); details: small-molecule microarray binding, fluorescence 635 nm; higher = more signal;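 further: score merges spot fluorescence intensity with its signal-to-noise ratio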
[2] = small-molecule microarray binders of probe aDKK1, primary screen, biochemical, biotinylated probe, 635/667 nm fluorescence (AID 1099); details: higher = more signal;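 further: score merges 667nm spot fluorescence with signal to noise across triplicate slides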
[3] = small-molecule microarray binders of probe aCHRDL2, primary screen, biochemical, biotinylated probe, 635/667 nm fluorescence (AID 1100); details: higher = more signal
[4] = splicing luciferase reporter signal modulators, primary screen, spliceosome inhibition project, cell-based, HEK293, splice +/- reporter (AID 1101); details: luminescence, 24 h, higher = more signal, called active from +8 up or from −8 down;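 further: HEK293 cells carrying a splicing-competent luciferase reporter gene; test concentration not given here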
[5] = target: Fibroblast growth factor 10 (Homo sapiens) (UniProt O15520); experiment: FGF10 binders on small-molecule microarrays, primary screen, biochemical, small-molecule microarray, 635 nm fluorescence (AID 1102); details: FGF10 binding, fluorescence 635 nm, higher = more signal
Fibroblast growth factor 10 (Homo sapiens), sequence (O15520 whole entry, looked up): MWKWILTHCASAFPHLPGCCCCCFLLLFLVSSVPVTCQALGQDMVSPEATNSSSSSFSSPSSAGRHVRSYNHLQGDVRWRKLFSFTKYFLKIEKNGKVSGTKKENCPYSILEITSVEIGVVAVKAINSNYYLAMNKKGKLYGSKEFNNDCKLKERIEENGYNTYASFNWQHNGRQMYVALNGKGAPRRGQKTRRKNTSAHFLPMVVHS

[6] = system: glycogen synthase kinase-3 (GSK3A per assay name; protocol says GSK3B); experiment: GSK3 binders on small-molecule microarrays, primary screen, biochemical, small-molecule microarray, 635 nm fluorescence, GSK3A (AID 1103); details: small-molecule microarray binding, fluorescence 635 nm; higher = more signal; further: the record names both GSK3A and GSK3B
[7] = target: Epidermal growth factor receptor (Homo sapiens) (UniProt P00533); experiment: EGFR binders on small-molecule microarrays, primary screen, biochemical, small-molecule microarray, 635 nm fluorescence (AID 1104); details: EGFR binding, higher = more signal;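 further: score merges 667 nm emission intensity with spot signal to noise over triplicate slides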
Epidermal growth factor receptor (Homo sapiens), sequence (P00533 whole entry, looked up): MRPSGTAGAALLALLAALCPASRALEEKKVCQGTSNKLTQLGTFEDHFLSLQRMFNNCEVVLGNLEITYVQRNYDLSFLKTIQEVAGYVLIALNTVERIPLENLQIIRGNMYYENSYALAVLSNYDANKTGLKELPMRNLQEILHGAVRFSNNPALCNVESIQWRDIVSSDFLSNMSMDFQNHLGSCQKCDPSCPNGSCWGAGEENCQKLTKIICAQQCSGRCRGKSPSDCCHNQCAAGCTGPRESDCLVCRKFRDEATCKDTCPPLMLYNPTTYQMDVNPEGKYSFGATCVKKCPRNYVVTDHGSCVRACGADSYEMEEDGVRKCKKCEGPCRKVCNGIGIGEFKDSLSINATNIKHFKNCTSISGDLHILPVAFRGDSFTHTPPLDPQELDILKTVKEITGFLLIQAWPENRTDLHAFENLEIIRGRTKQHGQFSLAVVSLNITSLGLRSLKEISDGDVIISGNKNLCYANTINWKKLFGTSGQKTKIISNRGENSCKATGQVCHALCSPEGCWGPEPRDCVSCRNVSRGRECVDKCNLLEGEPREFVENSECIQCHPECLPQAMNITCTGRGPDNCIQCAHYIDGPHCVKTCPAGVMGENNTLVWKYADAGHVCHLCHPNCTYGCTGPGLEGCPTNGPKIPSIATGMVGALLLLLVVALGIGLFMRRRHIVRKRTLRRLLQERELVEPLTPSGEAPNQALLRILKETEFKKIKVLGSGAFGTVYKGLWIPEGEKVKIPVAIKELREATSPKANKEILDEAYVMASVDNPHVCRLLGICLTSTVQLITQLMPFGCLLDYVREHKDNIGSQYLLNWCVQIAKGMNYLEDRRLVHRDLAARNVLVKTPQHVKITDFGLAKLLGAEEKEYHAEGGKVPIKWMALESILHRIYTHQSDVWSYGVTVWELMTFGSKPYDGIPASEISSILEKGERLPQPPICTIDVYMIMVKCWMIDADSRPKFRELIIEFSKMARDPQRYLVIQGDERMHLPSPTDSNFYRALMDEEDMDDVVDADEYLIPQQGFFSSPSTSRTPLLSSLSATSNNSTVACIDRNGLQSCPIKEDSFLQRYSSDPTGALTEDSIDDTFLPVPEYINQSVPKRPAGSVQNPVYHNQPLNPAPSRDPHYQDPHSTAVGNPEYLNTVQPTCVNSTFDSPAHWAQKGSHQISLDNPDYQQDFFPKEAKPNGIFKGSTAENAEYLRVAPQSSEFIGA

[8] = target: Follistatin-related protein 3 (Homo sapiens) (UniProt O95633); experiment: FSTL3 binders on small-molecule microarrays, primary screen, biochemical, small-molecule microarray, 635 nm fluorescence (AID 1105); details: FSTL3 binding, higher = more signal;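 further: score merges emission near 667 nm and signal to noise per printed spot across three slides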
Follistatin-related protein 3 (Homo sapiens), sequence (O95633 whole entry, looked up): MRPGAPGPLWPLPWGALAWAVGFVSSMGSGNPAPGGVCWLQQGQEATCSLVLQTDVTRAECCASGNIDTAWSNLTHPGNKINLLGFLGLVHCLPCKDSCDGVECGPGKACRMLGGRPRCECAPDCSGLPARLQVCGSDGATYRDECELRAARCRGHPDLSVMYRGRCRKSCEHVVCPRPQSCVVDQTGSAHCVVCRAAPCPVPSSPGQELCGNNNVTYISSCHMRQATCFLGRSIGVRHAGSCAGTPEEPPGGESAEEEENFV

[9] = target: Dickkopf-related protein 1 (Homo sapiens) (UniProt O94907); experiment: DKK1 binders on small-molecule microarrays, primary screen, biochemical, small-molecule microarray, 635 nm fluorescence scan (AID 1106); details: DKK1 binding, higher = more signal;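 further: score merges emission near 667 nm with signal to noise over three replicate slides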
Dickkopf-related protein 1 (Homo sapiens), sequence (O94907 whole entry, looked up): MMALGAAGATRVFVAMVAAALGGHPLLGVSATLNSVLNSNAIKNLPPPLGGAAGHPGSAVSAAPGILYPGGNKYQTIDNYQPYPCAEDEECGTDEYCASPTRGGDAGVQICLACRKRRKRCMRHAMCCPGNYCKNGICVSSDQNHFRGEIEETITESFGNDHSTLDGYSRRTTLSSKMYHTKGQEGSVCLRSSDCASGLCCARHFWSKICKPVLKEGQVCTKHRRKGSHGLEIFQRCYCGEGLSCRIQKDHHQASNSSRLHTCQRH

[10] = system: Inhibin beta A chain (activin A); experiment: INHBA (activin A) binders on microarrays, primary screen, biochemical, small-molecule microarray, 635 nm fluorescence scan (AID 1107); details: small-molecule microarray binding, higher = more signal;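 further: mouse activin A protein probed at 4.33 µg/mL on printed slides; score merges bound-protein fluorescence near 667 nm with spot signal-to-noise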
[11] = system: Human papillomavirus type 1a protein E7 (residues 44-93); experiment: HPV1a E7 fragment binders on microarrays, primary screen, biochemical, small-molecule microarray, residues 44-93, 635 nm fluorescence (AID 1108); details: small-molecule microarray binding, fluorescence 635 nm; higher = more signal;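 further: E7 fragment applied at 1 µg/mL in TBST for 1 h at 4 C; score combines spot fluorescence with its signal to noise ratio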
[12] = modulators of HCV replicon luciferase signal, primary screen, HCV replication inhibitor project, Huh7 cells, luciferase reporter (AID 1109); details: 48 h, higher = more signal;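 further: huh7 hepatoma cells harbouring a luciferase neomycin HCV replicon reporter; luciferase luminescence as measure of HCV replicon replication; test concentration not given here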
[13] = target: Left-right determination factor 2 (Homo sapiens) (UniProt O00292); experiment: LEFTY2 binders on small-molecule microarrays, primary screen, biochemical, small-molecule microarray, 635 nm fluorescence scan (AID 1110); details: LEFTY2 binding, higher = more signal
Left-right determination factor 2 (Homo sapiens), sequence (O00292 whole entry, looked up): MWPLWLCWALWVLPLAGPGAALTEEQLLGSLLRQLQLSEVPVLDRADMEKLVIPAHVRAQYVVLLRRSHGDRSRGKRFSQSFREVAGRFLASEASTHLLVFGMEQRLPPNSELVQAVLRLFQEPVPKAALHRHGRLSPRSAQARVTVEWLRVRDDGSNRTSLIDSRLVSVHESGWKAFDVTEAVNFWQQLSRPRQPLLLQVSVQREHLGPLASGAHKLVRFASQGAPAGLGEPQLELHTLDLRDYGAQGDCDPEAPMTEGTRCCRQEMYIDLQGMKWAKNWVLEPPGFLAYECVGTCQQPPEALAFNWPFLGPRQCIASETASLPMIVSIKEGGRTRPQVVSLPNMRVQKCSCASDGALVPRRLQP

[14] = target: Calmodulin-1 (Homo sapiens) (UniProt P0DP23); experiment: CALM1 binders on microarrays, EGTA buffer, profiling panel, biochemical, small-molecule microarray, Cy5-labelled CALM1 (AID 1111); details: Cy5-CALM1 binding fluorescence, higher = more signal;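 further: labelled calmodulin applied in Tris saline Tween buffer holding calcium plus EGTA and DTT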
[15] = target: Calmodulin-1 (Homo sapiens) (UniProt P0DP23); experiment: calcium-bound CALM1 binders on microarrays, profiling panel, artefact control for SMM control-protein annotation, biochemical, small-molecule microarray, Cy5-labelled CALM1, plus calcium (AID 1112); details: Cy5-CALM1 binding fluorescence, higher = more signal;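 further: score merges spot fluorescence with signal to noise from triplicate slides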
[16] = small-molecule microarray binders of probe aWnt5a, primary screen, biochemical, biotinylated probe, 635/667 nm fluorescence (AID 1113); details: higher = more signal;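 further: score merges 667 nm fluorescence intensity with signal-to-noise per printed feature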
[17] = small-molecule microarray binders of probe aShh, primary screen, biochemical, biotinylated probe, 635/667 nm fluorescence (AID 1114); details: higher = more signal;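 further: probe is biotin-labelled aShh protein from a stem cell growth factor screen; measures binding of labelled protein to compounds printed on the slide; score merges feature fluorescence at 667 nm with signal-to-noise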
[18] = small-molecule microarray binders of probe aNog, primary screen, biochemical, biotinylated probe, 635/667 nm fluorescence (AID 1115); details: higher = more signal;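 further: probe is biotinylated aNog protein used at 0.15 µg/mL for 1 h at 4 C; z-score combines 667 nm fluorescence of each spot with its signal to noise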
[19] = target: Torsin-1A-interacting protein 1 (Homo sapiens) (UniProt Q5JTV8); experiment: LAP1 binders from COS7 cell lysate, primary screen, small-molecule microarray, 635/667 nm fluorescence (AID 1116); details: COS7-hLAP1 lysate binding, 635 nm fluorescence, higher = more signal
Torsin-1A-interacting protein 1 (Homo sapiens), sequence (Q5JTV8 whole entry, looked up): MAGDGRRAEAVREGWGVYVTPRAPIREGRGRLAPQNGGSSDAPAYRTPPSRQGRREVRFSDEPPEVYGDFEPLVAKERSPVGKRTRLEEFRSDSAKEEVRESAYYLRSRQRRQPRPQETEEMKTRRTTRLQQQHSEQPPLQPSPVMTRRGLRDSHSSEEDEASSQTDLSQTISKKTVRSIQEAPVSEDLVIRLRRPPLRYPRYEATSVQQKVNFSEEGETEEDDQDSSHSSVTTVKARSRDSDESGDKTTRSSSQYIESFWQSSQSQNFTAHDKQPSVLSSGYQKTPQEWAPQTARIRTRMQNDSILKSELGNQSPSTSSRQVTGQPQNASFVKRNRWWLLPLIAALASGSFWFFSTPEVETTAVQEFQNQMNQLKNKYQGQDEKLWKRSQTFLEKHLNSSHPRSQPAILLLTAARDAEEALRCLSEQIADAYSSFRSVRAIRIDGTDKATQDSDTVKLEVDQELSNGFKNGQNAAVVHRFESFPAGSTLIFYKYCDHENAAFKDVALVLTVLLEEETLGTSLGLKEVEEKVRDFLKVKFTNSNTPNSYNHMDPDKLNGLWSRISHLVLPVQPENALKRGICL

[20] = target: Alpha-bungarotoxin (Bungarus multicinctus) (UniProt P60615); experiment: alpha-bungarotoxin binders on microarray, profiling panel, artefact control for SMM control protein annotation, biochemical, small-molecule microarray, Alexa647 label, 635/667 nm fluorescence (AID 1117); details: alpha-BTX-A647 binding fluorescence, higher = more signal
Alpha-bungarotoxin (Bungarus multicinctus), sequence (P60615 whole entry, looked up): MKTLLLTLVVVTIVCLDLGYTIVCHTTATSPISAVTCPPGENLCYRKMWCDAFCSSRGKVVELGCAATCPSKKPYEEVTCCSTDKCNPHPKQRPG

Row | Structure (SMILES) | composite z-score [1] | composite z-score [2] | composite z-score [3] | z-score [4] | composite z-score [5] | composite z-score [6] | composite z-score [7] | composite z-score [8] | composite z-score [9] | composite z-score [10] | composite z-score [11] | z-score [12] | composite z-score [13] | composite z-score [14] | composite z-score [15] | composite z-score [16] | composite z-score [17] | composite z-score [18] | composite z-score [19] | composite z-score [20]
1 | O=C1C[C@@H](O)[C@@H](O)[C@@H]2[C@@H]3C(=O)N(Cc4ccccc4)C(=O)[C@@H]3CC[C@@H]12 | 0.463 | -0.222 | -0.47 | 0.859 (inactive) | 0.807 | 0.863 | 0.506 | 0.888 | 0.59 | 0.11 | 0.467 | -0.76 | 0.474 | -0.0573 | -0.761 | -0.195 | 0.0684 | -0.0784 | 0.442 | 0.101
2 | O=C(NN=C1C[C@@H](O)[C@@H](O)[C@@H]2[C@@H]3C(=O)N(C[C@@H]4CCCO4)C(=O)[C@@H]3CC[C@H]12)OCc1ccccc1 | 0.278 | 0.545 | 0.768 | 0.0311 (inactive) | -0.132 | -0.658 | -0.0485 | -0.281 | -0.575 | 0.902 | -0.453 | 1.16 | -0.156 | 0.0715 | 0.226 | 0.0377 | -0.0146 | 0.154 | 0.349 | 0.275
3 | CCC=CCCC(OC(=O)c1ccc(Br)cc1)C1=CCCCC1=O (stereo not given) | 0.964 | -0.305 | 0.457 | 0.798 (inactive) | 0.681 | 0.166 | 0.718 | 1.05 | 0.592 | 1.55 | 1.17 | -2.38 | 0.664 | -1.06 | -1.54 | -0.0512 | -0.124 | -0.198 | 0.221 | 0.654
4 | CC(C)=CCCC(C)=CCON=C1C[C@@H](O)[C@@H](O)[C@@H]2[C@@H]3C(=O)N(c4cccc(Oc5ccccc5)c4)C(=O)[C@@H]3CC[C@@H]12 | 0.517 | 0.132 | -0.209 | -0.991 (inactive) | 0.612 | -0.112 | 0.118 | 0.574 | 0.373 | 0.399 | 1.21 | -1.36 | 0.353 | 0.33 | -0.126 | -0.13 | -0.0064 | -0.287 | 0.444 | 0.305
5 | CO[C@H]1COC(=O)CC=C[C@H](C)[C@@H](OC)COC(=O)[C@H](C)COC(=O)CC=C[C@@H]1C | 0.661 | -0.822 | -1.53 | -0.0334 (inactive) | 0.0773 | 0.429 | 1.36 | 1.1 | 1.78 | 1.52 | -0.61 | 0.507 | 1.33 | -0.774 | -1.62 | -0.154 | -0.439 | -0.303 | -0.396 | -0.876
6 | CC=CC1=C(CO)C(=O)[C@@H]2O[C@@H]2C1=O | 0.148 | -0.703 | -1.79 | -0.546 (inactive) | 0.799 | 0.571 | 1.01 | 1.17 | 1.57 | 1.49 | -1.52 | -2.28 | 1.27 | -1.58 | -1.61 | -0.145 | -0.304 | 0.0947 | -0.822 | 0.177
7 | Cn1c(=O)n2n(c1=O)[C@H]1[C@H](O)[C@@H]3O[C@@H]3C(=NOCc3ccccc3)[C@H]1CC2 | 0.421 | -0.263 | -0.374 | 2.48 (inactive) | -0.414 | -0.046 | -0.0492 | -0.136 | -0.0857 | -0.241 | 0.729 | -1.28 | -0.0238 | -0.17 | 0.33 | -0.232 | -0.0339 | -0.0524 | -0.0588 | 0.0868
8 | O=C1C[C@@H](O)[C@@H](O)[C@@H]2[C@@H]3C(=O)N(Cc4ccc5c(c4)OCO5)C(=O)[C@@H]3CC[C@H]12 | 0.063 | -0.312 | -0.406 | 1.03 (inactive) | 0.309 | 0.7 | 0.368 | 0.703 | 0.593 | 0.128 | 0.508 | -0.194 | 0.632 | -0.0373 | -0.646 | -0.208 | 0.0121 | -0.0502 | 0.346 | -0.109
9 | C[C@H](ON=C1[C@H]2CCn3c(=O)n(-c4ccccc4)c(=O)n3[C@H]2[C@H](O)[C@@H]2O[C@H]12)c1cn([C@H](CO)Cc2ccccc2)nn1 | -0.0041 | -0.15 | -0.519 | -0.421 (inactive) | 0.513 | 0.266 | 0.377 | 0.659 | 0.559 | 0.437 | 0.345 | -2.91 | 0.605 | 1.15 | -0.444 | -0.0179 | -0.195 | 0.0637 | -0.168 | 0.104
10 | O=C1C[C@@H](O)[C@@H](O)[C@@H]2[C@@H]3C(=O)N(C[C@@H]4CCCO4)C(=O)[C@@H]3CC[C@@H]12 | 0.495 | -0.185 | -0.7 | -0.0639 (inactive) | 0.612 | 0.718 | 0.573 | 0.761 | 0.823 | -0.0076 | 0.27 | -0.321 | 0.723 | 0.187 | -0.426 | -0.0239 | -0.106 | -0.303 | 0.119 | 0.506
11 | COC(=O)CC=C[C@@H](C)[C@@H](C=NOC[C@@H](O)[C@H]1O[C@@H]2OC(C)(C)O[C@@H]2[C@H]1O)NS(=O)(=O)c1ccc(C)cc1 | 0.698 | -0.251 | -0.614 | 0.318 (inactive) | 0.504 | 0.471 | 0.419 | 0.427 | 0.653 | -0.0684 | 0.496 | -0.499 | 0.417 | 0.0636 | -0.627 | -0.0882 | -0.715 | 0.0416 | 0.167 | 0.101
